Experimental data as given in ChEMBL document CHEMBL3988442, “University of Dundee, Small-Polar-MMV Screening Library” (2021).
The whole screen tested about 48,000 compounds, of which about 13,000 (27%) showed an effect of 50% or more. Some of the results follow.

Test system: Wolbachia pipientis
Assay: Anti-Wolbachia Cell-Based Screen
Format: functional
Design: scale not given: in the data most compounds retested in dose-response had high values
Settings: 5 µM

Row | Compound | Percent Effect
1 | Cc1cnn(CC2CCN(CC(O)c3ccccc3Cl)CC2)c1 (stereo not given) | -9.107%
2 | COCCN1CCC2(CC1)CC(OCC1CC1)c1ccc(C)cc12 (stereo not given) | -29.1%
3 | CCN1CCN(C(=O)c2ccc3c(c2)OCC(=O)N3)[C@H]2CS(=O)(=O)C[C@H]21 | -0.2208%
4 | Cc1noc([C@@]23CCO[C@@H]2CCN(C(=O)c2cc(C)c(C)s2)C3)n1 | 6.303%
5 | CCCNc1ncc(C2CC(=O)NCc3nc4ccccn4c32)cn1 (stereo not given) | 19.88%
6 | CC(C)CC(=O)N1C[C@@H]2CCN(c3cnccn3)C[C@@H]2C1.O=C(O)C(F)(F)F | 83.3%
7 | CNC(=O)CNC1CC2(CCN(c3ncccn3)CC2)c2ccccc21.O=C(O)C(F)(F)F.O=C(O)C(F)(F)F (stereo not given) | -16.8%
8 | CCOCC1CC2(CCN(C(=O)c3ccccc3F)CC2)CO1 (stereo not given) | -17.98%
9 | O=C1CCCN1Cc1ncn2c1CN(C(=O)Cc1ccccc1)CCC2 | 99.41%
10 | Cc1ccccc1-n1cnc(Cl)c1C(=O)O | 65.1%
11 | CCN(C)Cc1cccc(CNC(=O)CSCc2ccncc2)c1 | 124.3%
12 | COCC(=O)N1CCCC1c1nc(C)c2c(n1)N(CC(C)C)C(=O)CC2 (stereo not given) | 117%
13 | O=C(NCc1ccc2c(c1)OCO2)[C@@H]1C=CCN1c1ncccn1 | 142.5%
14 | Cc1ncccc1Oc1nccnc1C1CCN(S(C)(=O)=O)CC1 | 120.9%
15 | Cc1cccc(CN2C(=O)CCC23CCN(Cc2ccoc2)CC3)n1 | 102.5%
16 | COCC(=O)N1CCC2(CC1)c1ccccc1[C@@H](N1CCSCC1)[C@@H]2O | 1.916%
17 | CC(C)Cc1cc(NC(=O)c2ccc(=O)[nH]n2)n(C)n1 | 9.079%
18 | CN(C)CC(=O)N1CCOCC2(C1)CN(c1ccccc1)C(=O)CO2 (stereo not given) | -12.92%
19 | CCn1c(C)cc(C(=O)NCc2ccc(CS(C)(=O)=O)cc2)c1C | 4.177%
20 | COCCC1(CO)CCCN(C(=O)c2cc(C#N)c(=O)[nH]c2C)C1 (stereo not given) | 6.218%
21 | CN(C)c1nc(N)nc(CN2CCC(c3nc4ccccc4o3)CC2)n1 | -47.21%
22 | Cc1ccc(C(=O)N2CCCN(C)c3ccc(F)cc32)o1 | 112.2%

Row | Compound | Percent Effect
23 | O=C(N[C@@H]1CCNC[C@H]1O)c1ccc(F)c(F)c1 | 7.783%
24 | CCOc1ncccc1CNC(=O)Nc1ccccc1 | 95.65%
25 | CN(C)[C@H]1CCCCN(C(=O)CCc2csc(N)n2)C1 | -1.322%
26 | O=C(NCc1ccc(-n2cncn2)nc1)c1cc(Cl)ccn1 | 100.5%
27 | CCc1c(C)sc2ncnc(N3CC[C@@H](N4CCOCC4)[C@H](O)C3)c12 | -13.58%
28 | CCC(C)NC(=O)c1ccc(NC(=O)CCCn2cncn2)c(C)c1 (stereo not given) | -0.8579%
29 | COC(=O)[C@H](C)NC(=O)Cc1c(C)nc2c(c1C)c(=O)[nH]n2C | -6.613%
30 | COCCOc1ccc(NC(=O)C2CCC2)cn1 | -0.09217%
31 | COCCO[C@H]1CCN(c2ccc(C)nn2)[C@H]1Cc1cccnc1.O=C(O)C(F)(F)F.O=C(O)C(F)(F)F | 97.63%
32 | O=C(NCc1cccnc1)N1CCc2ncnc(C3CC3)c2CC1.O=C(O)C(F)(F)F | -6.522%
33 | CN(C)S(=O)(=O)N1CCCC(c2nccn2Cc2cccnc2)C1 (stereo not given) | -1.241%
34 | CCOCCN1C[C@H](c2cccc(OC)c2)[C@@H](N)C1 | -6.771%
35 | O=C(Cc1cccc(F)c1F)NS(=O)(=O)c1ccc(Cl)cn1 | 3.295%
36 | CCC(C(=O)N(C)C)N1CCC(c2nccn2Cc2cscn2)CC1 (stereo not given) | -0.1258%
37 | Cc1ccc(C(=O)Nc2ccn(CCC(N)=O)n2)cc1 | 10.52%
38 | Cn1ccc(C(=O)N2CCC3(CCN3c3ncccn3)C2)n1.O=C(O)C(F)(F)F (stereo not given) | 111.1%
39 | COc1c(NC(=O)C(C)CCOc2ccccc2)c(C)nn1C (stereo not given) | -7.796%
40 | CN(C)c1cccc(C(=O)N2CCc3ccc(=O)[nH]c3CC2)c1 | -3.419%
41 | COc1ncccc1CN1Cc2nnn(C)c2C(COCC2CC2)C1.O=C(O)C(F)(F)F.O=C(O)C(F)(F)F (stereo not given) | -15.9%
42 | CCC(OC)C(=O)NCc1cc2n(n1)CCCN(C1CCCCC1)C2 (stereo not given) | 113.3%
43 | Cc1cnn(CC(=O)N2CCC3(CCC(=O)N(CC(C)O)C3)CC2)c1 (stereo not given) | -3.932%
44 | CN1CC2(CCN(C(=O)C3CCC3)CC2)COc2ccccc2S1(=O)=O | 97.81%

Row | Compound | Percent Effect
45 | Cc1ccc(-c2nc(C3CCN(C(=O)c4ccnn4C)CC3)no2)cn1 | 110.8%
46 | O=C(N1CCCO1)[C@@]12CCO[C@@H]1CCN(Cc1ccccc1)C2.O=C(O)C(F)(F)F | -18.43%
47 | NC[C@H]1CC[C@H](C(NC(=O)CC2CCCC2)c2ccccn2)CC1 (stereo not given in full) | 151%
48 | Cc1nnc(CN(C)C(=O)C(CC(C)C)N2CCCCC2=O)n1C (stereo not given) | -1.247%
49 | CCOc1cccc(CNc2cnn(CC(C)C)c2CC)c1 | -19.91%
50 | O=C(NCCCc1ccco1)c1ccc(N2CCOCC2)cc1 | -6.417%
51 | Fc1cccc(-c2n[nH]cc2-c2nc(CN3CCOCC3)no2)c1 | 25.75%
52 | O=C(NCC1CCCCO1)c1ccc(-c2cccs2)[nH]c1=O (stereo not given) | 23.71%
53 | COCC1CN(Cc2ccc(C)o2)Cc2nnn(C)c21.O=C(O)C(F)(F)F (stereo not given) | 3.893%
54 | Cc1cnn(CC2CN(Cc3nc4ccccc4c(=O)[nH]3)CCO2)c1 (stereo not given) | 128.5%
55 | CN(C)Cc1cnc(C2CCN(C(=O)c3ccccc3F)C2)[nH]1.Cl (stereo not given) | 151.5%
56 | CC(C)c1cc(C(=O)N2CCN(c3ccc(F)c(Cl)c3)CC2)n(C)n1 | -4.845%
57 | CSCC[C@@H](CO)Nc1ccc(-c2nc(C3CC3)no2)cn1 | -21.62%
58 | CCOC(=O)CSc1nnc(C(N)CC(C)C)o1.Cl (stereo not given) | 98.1%
59 | CN1CCOC(CNCc2coc(-c3cccs3)n2)C1 (stereo not given) | 12.46%
60 | CSc1[nH]nc(NC(=O)c2cccs2)c1C#N | 125.8%
61 | Cc1cc(C)n(CC(C)NC(=O)c2cc(CN3CCC(O)CC3)on2)n1 (stereo not given) | -12.5%
62 | COCCN1CCc2ncnc(-c3ccccc3)c2CC1.O=C(O)C(F)(F)F | 98.59%
63 | Cc1cc(C(=O)N2CCC(c3nccn3CCCN(C)C)CC2)no1 | 1.64%
64 | COCCCN(Cc1cc(O)nc2ccccc12)C(=O)NC(C)C | 116.8%
65 | CC(=O)c1c(C)nn(CC(=O)N2Cc3cnc(C(C)(C)C)nc3C2)c1C | -8.133%
66 | CCCOc1ccc(OCCN2CCOCS2(=O)=O)cc1 | -1.298%

Row | Compound | Percent Effect
67 | O=C(C1CCCN1Cc1nc(-c2ccco2)no1)N1CCSCC1 (stereo not given) | 97.23%
68 | CN(C(=O)c1cc(Cl)c[nH]1)C1CCN(c2ccccn2)CC1 | -4.084%
69 | Cc1ncsc1CN1CCOC(C)(C(=O)N(C)C)C1 (stereo not given) | 112.2%
70 | CCC(=O)N(CC(N)=O)Cc1cccc(Oc2ccccc2)c1 | 9.242%
71 | CC(=O)NCC(=O)N(CCc1ccccc1)C1CCOC1 (stereo not given) | 3.358%
72 | Cc1ccc(SCCN(C)C(=O)c2cn(CCN)nn2)cc1 | 1.127%
73 | CCn1ncc2c1CN(C(=O)Cc1ccccn1)CC2COC.O=C(O)C(F)(F)F.O=C(O)C(F)(F)F (stereo not given) | -10.79%
74 | CC(C)c1ncc(CN2C[C@@H](CN3CCCCC3)[C@@H](CO)C2)cn1 | -5.957%
75 | CCOCCOC(C)C(=O)NCc1ccc(N2CCCCC2)cc1 (stereo not given) | -8.198%
76 | CC(CCn1cccn1)NCc1n[nH]c2c1CCCCC2 (stereo not given) | -18.85%
77 | O[C@@]1(CN2CCN(Cc3ccncc3)CC2)CCCN2CCCC[C@@H]21 | 17.3%
78 | COCCn1cncc1CN1CCCC(C(=O)Cc2ccccc2)C1 (stereo not given) | -2.141%
79 | CC(C)(C)CCN1CCCC(Cn2cc(CCO)nn2)C1 (stereo not given) | -5.43%
80 | c1ccc2sc(CN3CCCC3c3noc(C4CC4)n3)nc2c1 (stereo not given) | 1.502%
81 | Cc1ccc(NC2CCN(C(=O)c3ccc(F)c(C)c3)CC2)nn1 | 89.48%
82 | CCc1n[nH]c(C2CN(Cc3csc(COC)n3)CCO2)n1 (stereo not given) | 0.7556%
83 | COc1ccccc1C1CCN(c2ccc3cc[nH]c3n2)CC1 | 26.71%
84 | CCCn1ccc(C(=O)N2CCC(C)CC2)n1 | -7.324%
85 | COc1cccc(-c2n[nH]c3c2CN(C(=O)c2ccncc2)CC3)c1 | -11.9%
86 | CC(C)c1ncc2c(n1)CN(Cc1nc(-c3cccnc3)no1)CC2 | 97.53%
87 | O=C(C1CCOC1)N1CCc2ncnc(C3CC3)c2CC1 (stereo not given) | 2.623%
88 | CN1CCCC1CCn1ccnc1-c1nc2ccccc2[nH]1 (stereo not given) | 1.274%

Row | Compound | Percent Effect
89 | CNC(=O)[C@@H](C1CCCCC1)N1CCC[C@H]1C(=O)NC1CC1 | 10.77%
90 | CNC(=O)[C@H]1C[C@@H]2CN(C(=O)c3ccncc3)C[C@@H]2N1S(C)(=O)=O.O=C(O)C(F)(F)F | 89.45%
91 | CNC(=O)[C@@H]1COC[C@H]2CN(C(=O)c3ccc(C)c(F)c3)C[C@H]21 | 1.789%
92 | O=C(CCC1CCCO1)NCCCC(=O)Nc1ccc(Cl)cc1 (stereo not given) | 132.9%
93 | CCO[C@@H]1CN(S(=O)(=O)c2cn(C)cn2)[C@@H]2CCCO[C@@H]21.O=C(O)C(F)(F)F | -6.587%
94 | CC(O)CCN(C)S(=O)(=O)Cc1ccc(Cl)c(Cl)c1 (stereo not given) | 3.883%
95 | CN1CCC2(CC1)CN(C(=O)c1cccnc1)c1ccc(Cl)cc12 | 127.2%
96 | CN(C)S(=O)(=O)N1CCCC(CCC(=O)Nc2ccc(Cl)cc2)C1 (stereo not given) | 1.788%
97 | CN(CC(N)=O)C(=O)c1cn(-c2ccc(Br)cc2)cn1 | 8.695%
98 | Cc1cccnc1N1CCN(C(=O)CCc2ccccn2)CC1 | -3.662%
99 | COCCN(CCOC)c1ncccc1I | 19.77%
100 | Cl.NC(c1ccc(Cl)cc1)c1cccs1 (stereo not given) | -4.089%
101 | CNC(=O)C(C)(C)N1CCC[C@H]1C(=O)NCC1CC1 | 11.03%
102 | CCCc1nnc(NC2CCN(C3CCOCC3)CC2)o1 | -6.121%
103 | N#CC1COCCN1C(=O)c1cccc2cc[nH]c12 (stereo not given) | 105.1%
104 | COc1cc(CN(C)C(=O)NCc2ccccn2)ccc1SC | -14.77%
105 | Cc1ncccc1C(=O)NCc1ccccc1CN(C)Cc1ccco1 | 15.52%
106 | Cc1cc(C)c(CNC(=O)N2CCCC2c2ccccc2)c(=O)[nH]1 (stereo not given) | 10.36%
107 | CC[C@@]1(O)CCN(C(=O)c2ccoc2)C[C@H]1O | -13.59%
108 | Cc1nnc([C@@]23CCO[C@@H]2CCN(S(C)(=O)=O)C3)o1 | -9.969%
109 | c1ccc(-c2nnc3ccc(N4CCC5(CCOC5)C4)nn23)cc1 (stereo not given) | -13.9%
110 | Cc1ccsc1-c1nccn1CCN1CCCCC1CO (stereo not given) | 8.185%
